Source: PubChem BioAssay AID2284135 (EPA ToxCast)
Records with an inconclusive call do not appear. The source made the active and inactive calls. How the source made its calls: active means hit-call score of the fitted dose curve at least 0.9, where 1 is the maximum; inconclusive means response in the unintended direction; inactive means score below 0.9.

Each molecule was assayed against cAMP-dependent protein kinase catalytic subunit alpha (Homo sapiens) (UniProt P17612) (assay: ERF_TW_ENZ_hPRKACA: Eurofins (ERF) Enzymatic Radiometric [10 uM ATP] LeadHunter Assay for human PKA AGC Kinase).
Procedure: ERF_TW_ENZ_hPRKACA is a biochemical, single-readout assay that uses extracted gene-proteins in a cell-free assay. Measurements were taken 0.25 hour after chemical dosing in a 96-well plate. See PKA Human AGC Kinase Enzymatic Radiometric Assay [10 uM ATP], Panlabs.ERF_TW_ENZ_hPRKACA is an assay component calculated from the ERF_TW_ENZ_hPRKACA assay. It is designed to measure enzyme activity using a type of enzyme reporter as detected by scintillation counting with radiometry technology.Data from the assay component ERF_TW_ENZ_hPRKACA was analyzed at the assay endpoint, ERF_TW_ENZ_hPRKACA, in the positive analysis fitting direction relative to DMSO as the negative control and baseline of activity. Using a type of enzyme reporter, loss-of-signal activity can be used to understand changes in enzymatic activity as they relate to gene PRKACA. To generalize the intended target to other relatable targets, this assay endpoint is annotated to the kinase intended target family, where the subfamily is serine/threonine kinase.
Human protein kinase PKA expressed in E. coli. is used. Test compound and/or vehicle is preincubated with 23 ng/ml enzyme in modified MOPS buffer pH 7.2 at 37C for 15 minutes. The reaction is initiated by addition of 0.5 uM PKA substrate peptide, 10 uM ATP and 0.25 uCi [gamma32P]ATP for another 15 minute incubation period and terminated by further addition of 3 % H3PO4. An aliquot is removed to a 96 well multiscreen, washed with H3PO4 solution, dried and counted to determine the amount of 32P- PKA substrate peptide formed. Compounds are screened at 10 uM.Test Sample Requirements: Minimum for 1) Screen: 25 ul of 10 mM stock -OR- 1 mg (pre-weighed). 2) Dose Response: 60 ul of 10 mM stock -OR- 1 mg (pre-weighed).

AC50, active:
COc1cc(CCC(=O)CC(=O)CCc2ccc(O)c(OC)c2)ccc1O 3.01 µM, O=C(/C=C/c1ccc(O)cc1)CC(=O)/C=C/c1ccc(O)cc1 2.19 µM, COc1cc(/C=C/C(=O)CC(=O)/C=C/c2ccc(O)c(OC)c2)ccc1O 2.97 µM
